Among the test systems are NCI-H23 lung; NCI-H226 lung; NCI-H322M lung; HOP-62 NSCLC; NCI-H460 lung; HOP-92 NSCLC; NCI-H522 lung; A549/ATCC NSCLC; 786-0 renal; COLO 205 colon; DU-145 prostate; K-562 leukemia; MALME-3M melanoma; MDA-MB-231 breast; RXF 393 renal; SF-268 CNS; SF-295 CNS; SF-539 CNS; UACC-257 melanoma; M14 melanoma.
What all share (test): NCI-60 one-dose screen, 48 h (100 = growth as untreated, 0 = no growth, -100 = all killed)
Conditions in all cases: 10 µM unless noted

SMILES strings stand for the structures. The panel holds about 83,000 compounds, 20% with a hit somewhere; the sample as a whole holds those more often.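 Single-concentration screen, 48 h exposure, 96-well plates. Endpoint: percent growth. Below 10 = active.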 Unmarked numbers belong to inactive results. Activity calls are given as the source filed them.

Regarding `COc1cc(-c2csc(NC(=O)Nc3cc(Cl)cc(Cl)c3)n2)cc(OC)c1OC`, the growth with NCI-H23 lung was 23.7%; in the assay on NCI-H226 lung it was 27.5%; with NCI-H322M lung it was -42.1% (active); in the assay with HOP-62 NSCLC it was -64.8% (active); in the assay with NCI-H460 lung it was -61.6% (active); with HOP-92 NSCLC, -14.3% (active). Also, the growth is 37.5% in the assay on NCI-H522 lung; -45.9% (active) in the assay with A549/ATCC NSCLC; -29.2% (active) in the assay on 786-0 renal; 5.56% (active) in the assay on COLO 205 colon; -15.6% (active) in the assay on DU-145 prostate; 32.4% in the assay with K-562 leukemia. For the same compound, the growth in the assay with MALME-3M melanoma was -31.5% (active); with MDA-MB-231 breast, -14.5% (active); in the assay on RXF 393 renal, 15.6%; in the assay on SF-268 CNS, 27.7%; with SF-295 CNS it was -46.1% (active); with SF-539 CNS it was 46.4%. The growth in the assay on UACC-257 melanoma was 56.7%; in the assay with M14 melanoma it was -6.33% (active).
Take `CCC1=C[C@H]2CN(CCc3c([nH]c4ccccc34)[C@@](C(=O)OC)(c3cc4c(cc3OC)N(C)[C@H]3[C@@](O)(C(=O)OC)[C@H](OC(C)=O)[C@]5(CC)[C@@H]6C[C@@H]6CN6CC[C@]43[C@@H]65)C2)C1`: the growth was 44% in the assay with NCI-H23 lung; 47.9% in the assay on NCI-H226 lung; 66.1% in the assay with NCI-H322M lung; 10.7% with HOP-62 NSCLC; 5.3% (active) with NCI-H460 lung; -7.42% (active) in the assay on HOP-92 NSCLC. In addition, the growth was -29% (active) in the assay on NCI-H522 lung; 17.7% in the assay with A549/ATCC NSCLC; 12.6% in the assay on 786-0 renal; -43.5% (active) in the assay on COLO 205 colon; 18.3% in the assay with DU-145 prostate; 2.96% (active) in the assay on K-562 leukemia. Moreover, the growth is 37.3% in the assay on MALME-3M melanoma; -21.9% (active) in the assay on MDA-MB-231 breast; 47.6% with RXF 393 renal; 7.66% (active) in the assay on SF-268 CNS; 11.1% with SF-295 CNS; -13.3% (active) with SF-539 CNS. In addition, the growth with UACC-257 melanoma was 55.1%; in the assay on M14 melanoma, -32% (active).
For the compound `Cc1nnc(/N=C2\NC(=O)/C(=C/c3ccsc3)S2)s1`, the growth in the assay with NCI-H23 lung was 89.8%; in the assay on NCI-H226 lung it was 96%; with NCI-H322M lung, 92.2%; with HOP-62 NSCLC, 80.8%; in the assay with NCI-H460 lung, 67.5%; in the assay with HOP-92 NSCLC, 96.6%. Further, the growth in the assay with NCI-H522 lung is 78.1%; with A549/ATCC NSCLC, 100%; in the assay with 786-0 renal, 94.6%; in the assay on COLO 205 colon, 92.2%; with DU-145 prostate, 98.7%; in the assay with K-562 leukemia, 97.4%. Also, the growth is 80.8% in the assay with MALME-3M melanoma; 108% in the assay with MDA-MB-231 breast; 99.8% in the assay on RXF 393 renal; 85.1% in the assay with SF-268 CNS; 85.9% in the assay with SF-295 CNS; 99.7% in the assay on SF-539 CNS. For the same compound, the growth was 108% in the assay with UACC-257 melanoma and 92% in the assay with M14 melanoma.
For the compound `CC(C)(C)CC(C)(C)Cc1ccc(OCCOCC[N+](C)(C)Cc2ccccc2)cc1`, the growth in the assay on NCI-H23 lung is 20.7%; in the assay on NCI-H226 lung it was 38.1%; in the assay on NCI-H322M lung, 70.6%; with HOP-62 NSCLC, 66.1%; in the assay with NCI-H460 lung, 13.7%; with HOP-92 NSCLC, -7.72% (active). Moreover, the growth is 9.27% (active) in the assay on NCI-H522 lung; 71.8% with A549/ATCC NSCLC; 44.5% in the assay with 786-0 renal; -72.3% (active) with COLO 205 colon; 53.4% with DU-145 prostate; 9.56% (active) in the assay with K-562 leukemia. Further, the growth in the assay with MALME-3M melanoma was -40.2% (active); with MDA-MB-231 breast, -26.7% (active); in the assay on RXF 393 renal it was 16.5%; in the assay with SF-268 CNS, 20.7%; with SF-295 CNS it was 73.5%; with SF-539 CNS it was 30.9%. The growth in the assay with UACC-257 melanoma is 2.66% (active); with M14 melanoma, 7.33% (active).
`O=C1CC23OC(C(O)c4ccccc4N12)C1C(c2ccccc2)=NOC13` (stereo not given): the growth in the assay on NCI-H23 lung is 66.7%; with NCI-H226 lung, 82%; with NCI-H322M lung, 79.7%; in the assay on HOP-62 NSCLC, 68.5%; in the assay with NCI-H460 lung it was 76.5%; in the assay on HOP-92 NSCLC it was 43.3%. In addition, the growth in the assay on NCI-H522 lung is 40.8%; in the assay with A549/ATCC NSCLC, 82.9%; in the assay with 786-0 renal it was 37.2%; in the assay with COLO 205 colon, 50.6%; in the assay on DU-145 prostate it was 81.9%; with K-562 leukemia it was 16.1%. The growth was 49.8% in the assay with MALME-3M melanoma; 52.9% with MDA-MB-231 breast; 71.5% with RXF 393 renal; 64.1% in the assay with SF-268 CNS; 42.3% in the assay with SF-295 CNS; 50% with SF-539 CNS. The figures for the growth in the assay with UACC-257 melanoma and in the assay with M14 melanoma were 89.2% and 16.1%, respectively.
As for `N#Cc1c(-c2ccc(F)cc2)nc(N/N=C/c2cccc(O)c2)nc1N1CCOCC1`, the growth with NCI-H23 lung was 99.9%; in the assay on NCI-H226 lung, 100%; in the assay on NCI-H322M lung it was 81.4%; with HOP-62 NSCLC, 92%; with NCI-H460 lung, 98.3%; with HOP-92 NSCLC, 64.4%. For the same compound, the growth in the assay with NCI-H522 lung was 69.5%; with A549/ATCC NSCLC it was 82.3%; in the assay with 786-0 renal, 65.1%; in the assay on COLO 205 colon it was 73.4%; in the assay on DU-145 prostate, 65.9%; in the assay on K-562 leukemia, 67.5%. Besides, the growth is 100% with MALME-3M melanoma; 96.8% in the assay on MDA-MB-231 breast; 53.9% in the assay with RXF 393 renal; 88.3% with SF-268 CNS; 98.9% with SF-295 CNS; 78.4% in the assay with SF-539 CNS. Besides, the growth was 88.8% with UACC-257 melanoma and 85.6% in the assay with M14 melanoma.
In the case of `OCCNc1nc(NCCO)nc(Nc2ccc(C3=NN(c4cc(Cl)cc(Cl)c4)C(c4ccc(C(F)(F)F)cc4)C3)cc2)n1` (stereo not given), the growth in the assay with NCI-H23 lung was 56.6%; with NCI-H226 lung, 80.2%; in the assay on NCI-H322M lung, 49.1%; with HOP-62 NSCLC, 32.5%; with NCI-H460 lung it was 14.8%; in the assay on HOP-92 NSCLC, 65.8%. Also, the growth with NCI-H522 lung was 61.2%; in the assay with A549/ATCC NSCLC, 32.9%; in the assay on 786-0 renal, 2.27% (active); in the assay with COLO 205 colon it was 25.3%; with DU-145 prostate, 22.2%; in the assay with K-562 leukemia it was 10.7%. Besides, the growth in the assay with MALME-3M melanoma was 29.4%; in the assay with MDA-MB-231 breast, 42.3%; in the assay on RXF 393 renal it was -27.2% (active); in the assay on SF-268 CNS, 41.7%; with SF-295 CNS, -15.5% (active); with SF-539 CNS it was 24.3%. For the same compound, the values for the growth in the assay on UACC-257 melanoma and in the assay with M14 melanoma were 59.4% and 36.1%, respectively.
As for `CC1CCN(CCCCCOc2ccc3oc4ccccc4c(=O)c3c2)CC1`, the growth in the assay on NCI-H23 lung was 75.6%; in the assay on NCI-H226 lung, 90.6%; with NCI-H322M lung it was 78.7%; in the assay on HOP-62 NSCLC, 98.6%; with NCI-H460 lung, 81.8%; with HOP-92 NSCLC it was 83.7%. Also, the growth with NCI-H522 lung is 76.2%; with A549/ATCC NSCLC, 73.5%; in the assay with 786-0 renal it was 75.7%; in the assay on COLO 205 colon it was 58.5%; in the assay with DU-145 prostate, 83.9%; in the assay on K-562 leukemia it was 33.7%. The growth in the assay with MALME-3M melanoma was 44.4%; with MDA-MB-231 breast it was 76.5%; in the assay with RXF 393 renal, 69.1%; in the assay on SF-268 CNS, 79.3%; in the assay with SF-295 CNS, 89.8%; in the assay with SF-539 CNS, 77.8%. The growth was 9.5% (active) in the assay on UACC-257 melanoma and 41% with M14 melanoma.

The values are drawn from PubChem BioAssay (NCI).
